According to PubChem BioAssay (Tox21):
Results filed as inconclusive are left out. Entries that show only a call come without a potency. The source made the active and inactive calls. Calls follow the shape of the dose curve; as a rule, active = well fitted cell-killing curve with a large enough effect in the repeat runs; inconclusive = weak or mixed curves, or effect the other way; inactive = flat fitted curve, though single readings scatter.
Potency is read from the fitted curve at half-maximal effect.

Assay: qHTS assay to identify small molecule antagonists of the constitutive androstane receptor (CAR) signaling pathway - cell viability counter screen (AID 1224837); also: nearly all actives have a fitted effect of over 45% in size
Conditions: HepG2-CYP2B6-hCAR viability, CellTiter-Fluor, 23 h, co-treated with 50 nM CITCO; series mostly up to 92.4 µM
From the text: National Center for Advancing Translational Sciences [NCATS]
NIH Chemical Genomics Center [NCGC]
U.S. Environmental Protection Agency [EPA]
National Institutes of Environmental Health Sciences [NIEHS]
National Toxicology Program [NTP]
U.S. Food and Drug Administration [FDA]
The constitutive androstane receptor (CAR) is a nuclear receptor which regulates multiple drug metabolizing enzymes (DMEs) and transporters. Activating CAR will generally increase the transcription and subsequent translation of CYP2B6 and CYP3A4. These two DMEs represent about 50% of the drug metabolizing potential in the body. When CAR is deactivated, the metabolizing potential in the body will decrease, subsequently increasing the toxicity in the body or lowering the therapeutic potential of a pro-drug. Recently, there have also been studies performed indicating CARs role in energy metabolism and cancer therapy. Therefore, inhibiting CARs activity could have a potential effect on diabetes and cancer. Identifying environmental toxins and compounds which modulate CAR, through the use of the Tox21 10K compound collection, will be an important step in determining the toxicity and potential therapeutic effects these factors will have on the human body. To differentiate true CAR antagonists from cytotoxic substances, the assay is multiplexed with a cell viability assay.
Tox21 Assay Protocol Summary:
A double-stable (hCAR and CYP2B6-2.2kb) transfected cell line, derived from human hepatoma (HepG2) cells, was utilized for the duration of the quantitative high-throughput screens. The HepG2-CYP2B6-hCAR cells were dispensed at 2500 cells/4 uL/well in 1536-well white solid bottom plates using a Multidrop Combi. After the assay plates were incubated at 37 C/5% CO2 for 4 hrs, 23 nL of compounds at 15 concentrations (from 5-48 columns) or positive control (from 1 to 4 columns) were transferred to the assay plates using a Pintool station. One uL of CITCO (final concentration = 50 nM) was added, using a Flying Reagent Dispenser, inside each well. After a 23 hr incubation period at 37 C/5% CO2, 1 uL of CellTiter-Fluor reagent was added into each well of the assay plates using a Flying Reagent Dispenser. The fluorescence intensity in the plates was then measured using a ViewLux plate reader.
For `O=C(O)[C@H](O)[C@@H](O)[C@H](O[C@@H]1O[C@H](CO)[C@H](O)[C@H](O)[C@H]1O)[C@H](O)CO`, the Potency was “inactive”.
In the case of `c1ccc(SSc2ccccc2)cc1`, the Potency is reported as “inactive”.
In the case of `C[Si](Cl)(c1ccccc1)c1ccccc1`, the Potency is reported as “inactive”.
With `CC(C)(C)c1ccc(C(O)CCCN2CCC(C(O)(c3ccccc3)c3ccccc3)CC2)cc1` (stereo not given) the Potency was 26.6 µM (active).
For `CCO[Si](OCC)(OCC)OCC`, the Potency was “inactive”.
In the case of `CC1(C)CCC[C@]2(C)[C@H]3CC(=O)O[C@]3(C)CC[C@@H]12`, the Potency is reported as “inactive”.
For `CCCCC/C=C\C/C=C\CCCCCCCC(=O)O`, the Potency was “inactive”.
For `CCC(COC(=O)CCS)(COC(=O)CCS)COC(=O)CCS`, the Potency was “inactive”.
In the case of `Nc1nc(N)nc(-c2cc(Cl)ccc2Cl)n1`, the Potency is reported as “inactive”.
For `O=[N+]([O-])c1ccc(F)c(Cl)c1`, the Potency was “inactive”.
With `[Cl][Pt-2]([Cl])([Cl])[Cl]` the Potency was “inactive”.
With `Clc1ccnc(Cl)n1` the Potency was “inactive”.
For `CCCCC(CC)CN1CN(CC(CC)CCCC)CC(C)(N)C1` (stereo not given), the Potency was “inactive”.
With `CN1CCN2c3ccccc3Cc3ccccc3C2C1` (stereo not given) the Potency was “inactive”.
With `COC(=O)c1ccccc1OC` the Potency was “inactive”.
For `CCC(C)[O-].CCC(C)[O-].CCOC(=O)/C=C(/C)[O-].[Al+3]`, the Potency was “inactive”.
For `OC1CCC(C2CCCCC2)CC1` (stereo not given), the Potency was “inactive”.
In the case of `CCn1c2ccccc2c2cc([N+](=O)[O-])ccc21`, the Potency is reported as “inactive”.
In the case of `O=C(/C=C/c1ccccc1)OC/C=C/c1ccccc1`, the Potency is reported as “inactive”.
In the case of `Nc1nc2c(ncn2COCCO)c(=O)[nH]1`, the Potency is reported as “inactive”.
For `O=C1OC2(c3ccc(O)cc3Oc3cc(O)ccc32)c2ccc(N=C=S)cc21`, the Potency was “inactive”.
For `COc1cccc(OC)c1C(=O)O`, the Potency was “inactive”.
In the case of `O=C(O)Cc1ccc2c(c1)C(=O)c1ccccc1CO2`, the Potency is reported as “inactive”.
In the case of `NC(=O)c1cccc([N+](=O)[O-])c1`, the Potency is reported as “inactive”.
In the case of `Cc1nc(-c2ccc(Cl)cc2)oc1COC(C)(C)C(=O)O`, the Potency is reported as “inactive”.
With `CC(C)CCCCCOC(=O)CCS` the Potency was “inactive”.
With `CN(C)C(=O)COC(=O)Cc1ccc(OC(=O)c2ccc(N=C(N)N)cc2)cc1` the Potency was “inactive”.
In the case of `Cc1nc2n(c(=O)c1CCN1CCC(c3noc4cc(F)ccc34)CC1)CCCC2`, the Potency is reported as “inactive”.
With `Cc1ccc(C(C)C)cc2c(C)ccc1-2` the Potency was “inactive”.
For `C#C[C@]1(OC(C)=O)CC[C@H]2[C@@H]3CCC4=C[C@@H](OC(C)=O)CC[C@@H]4[C@H]3CC[C@@]21C`, the Potency was “inactive”.
With `Cc1c(C)c2c(c(C)c1O)CC[C@@](C)(CCC[C@H](C)CCC[C@H](C)CCCC(C)C)O2` the Potency was “inactive”.
In the case of `Cc1cc(-n2nc3ccc(Cl)cc3n2)c(O)c(C(C)(C)C)c1`, the Potency is reported as “inactive”.
In the case of `C=Cc1ccccc1C=C`, the Potency is reported as “inactive”.
For `Clc1sc(Cl)c(Cl)c1Cl`, the Potency was “inactive”.
In the case of `c1ccc(C(O[C@@H]2CCCN(CCc3ccc4c(c3)OCO4)C2)c2ccccc2)cc1`, the Potency is reported as “inactive”.
In the case of `c1ccsc1`, the Potency is reported as “inactive”.
In the case of `CCCCCCCC`, the Potency is reported as “inactive”.
In the case of `Cc1ccc(C(=O)O)cc1`, the Potency is reported as “inactive”.
For `CCCC1CCC(=O)CC1`, the Potency was “inactive”.
In the case of `O=c1[nH]c(=O)n([C@H]2C[C@H](O)[C@@H](CO)O2)cc1F`, the Potency is reported as “inactive”.
